Reference: PubChem BioAssay (EPA / NIEHS)
Calls of active or inactive are those of the source. How the source made its calls: active means hit-call score of the fitted dose curve at least 0.9, where 1 is the maximum; inactive means score below 0.9.

Experiments:
[1] = read-out: Macrophage colony-stimulating factor (MCSF), CSF1 (gene 1435); experiment: BSK_hDFCGF_MCSF: BioMAP Diversity Plus: hDFCGF Assay for Macrophage colony-stimulating factor (MCSF) Biomarker Activity (AID 2283060); settings: primary human foreskin fibroblasts; actives raise or lower the signal
How it was run: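 M-CSF levels, determined by ELISA, are taken at 24 h after dosing human skin fibroblasts. Responses in either direction are fitted with DMSO serving as the baseline.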

[2] = BSK_hDFCGF_SRB: Viability Assessment in the BioMAP Diversity Plus: hDFCGF Assay (AID 2283061); settings: primary human foreskin fibroblasts;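 further: cells exposed to compound for 24 h before the read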
How it was run: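 Cells were dosed with test chemical, cultured 24 h, fixed with 10% TCA, then stained with 0.1% SRB and read at 560 nm. The fibroblasts were human foreskin primary cells, and DMSO served as baseline.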

[3] = read-out: TIMP metallopeptidase inhibitor 1 (TIMP1), TIMP1 (gene 7076); experiment: BSK_hDFCGF_TIMP1: BioMAP Diversity Plus: hDFCGF Assay for TIMP metallopeptidase inhibitor 1 (TIMP1) Biomarker Activity (AID 2283062); settings: primary human foreskin fibroblasts; actives raise or lower the signal
How it was run: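 Fibroblasts from human foreskin are treated with test chemical and harvested at 24 h. TIMP-1 is quantified by ELISA, and gain or loss of signal is scored against DMSO.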

[4] = read-out: Monokine induced gamma interferon (MIG), CXCL9 (gene 4283); experiment: BSK_hDFCGF_MIG: BioMAP Diversity Plus: hDFCGF Assay for Monokine induced gamma interferon (MIG) Biomarker Activity (AID 2283063); settings: primary human foreskin fibroblasts; actives raise or lower the signal
How it was run: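 MIG signal, determined by ELISA, reflects 24 h chemical exposure of human skin primary fibroblasts. DMSO serves as negative control and baseline.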

[5] = read-out: Matrix Metallopeptidase 1 (MMP1), MMP1 (gene 4312); experiment: BSK_hDFCGF_MMP1: BioMAP Diversity Plus: hDFCGF Assay for Matrix Metallopeptidase 1 (MMP1) Biomarker Activity (AID 2283064); settings: primary human foreskin fibroblasts; actives raise or lower the signal
How it was run: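 Primary human foreskin fibroblasts exposed to chemicals for 24 h; MMP1 measured by ELISA. Cytotoxicity tracked by SRB staining in parallel cultures; bidirectional fit relative to DMSO.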

[6] = read-out: Vascular cell adhesion molecule 1 (VCAM1), VCAM1 (gene 7412); experiment: BSK_hDFCGF_VCAM1: BioMAP Diversity Plus: hDFCGF Assay for Vascular cell adhesion molecule 1 (VCAM1) Biomarker Activity (AID 2283065); settings: primary human foreskin fibroblasts; actives raise or lower the signal;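 on AC50: VCAM-1 protein level quantified by ELISA after 24 h chemical exposure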
How it was run: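 Cells are dosed, cultured for 24 h, then VCAM-1 is quantified by ELISA; signal increases and decreases are both fitted relative to DMSO.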

[7] = read-out: Plasminogen activator inhibitor-1 (PAI1), SERPINE1 (gene 5054); experiment: BSK_hDFCGF_PAI1: BioMAP Diversity Plus: hDFCGF Assay for Plasminogen activator inhibitor-1 (PAI1) Biomarker Activity (AID 2283066); settings: primary human foreskin fibroblasts; actives raise or lower the signal
How it was run: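 Human foreskin fibroblasts in the hDFCGF system were dosed with compound for 24 h; PAI-1 was quantified by ELISA. Bidirectional curve fitting used DMSO as negative control and baseline.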

[8] = read-out: Intercellular Adhesion Molecule 1 (ICAM1), ICAM1 (gene 3383); experiment: BSK_KF3CT_ICAM1: BioMAP Diversity Plus: KF3CT Assay for Intercellular Adhesion Molecule 1 (ICAM1) Biomarker Activity (AID 2283067); settings: primary human keratinocytes with fibroblasts; actives raise or lower the signal
How it was run: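 Dose the keratinocyte/fibroblast co-culture, wait 24 h, measure ICAM-1 by ELISA, then fit increases or decreases against DMSO. Cytotoxicity is checked in parallel cultures by SRB total-protein staining.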

[9] = BSK_KF3CT_SRB: Viability Assessment in the BioMAP Diversity Plus: KF3CT Assay (AID 2283069); settings: primary human keratinocytes with fibroblasts;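 further: fitted for both signal gain and loss against DMSO baseline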
How it was run: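 Human keratinocyte and foreskin fibroblast co-culture exposed to chemical for 24 h. Total protein measured in parallel cultures by 0.1% sulforhodamine B staining after 10% TCA fixation, read at 560 nm; bidirectional fit relative to DMSO.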

[10] = read-out: Interleukin-1 alpha (IL1a), IL1A (gene 3552); experiment: BSK_KF3CT_IL1a: BioMAP Diversity Plus: KF3CT Assay for Interleukin-1 alpha (IL1a) Biomarker Activity (AID 2283070); settings: primary human keratinocytes with fibroblasts; actives raise or lower the signal
How it was run: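 Primary human keratinocyte plus foreskin fibroblast co-culture, dosed and measured at 24 h in 96-well plates. IL-1a level quantified by ELISA; bidirectional fit relative to DMSO.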

[11] = read-out: TIMP metallopeptidase inhibitor 2 (TIMP2), TIMP2 (gene 7077); experiment: BSK_KF3CT_TIMP2: BioMAP Diversity Plus: KF3CT Assay for TIMP metallopeptidase inhibitor 2 (TIMP2) Biomarker Activity (AID 2283071); settings: primary human keratinocytes with fibroblasts; actives raise or lower the signal
How it was run: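 Human primary keratinocyte/foreskin fibroblast co-culture dosed with chemical and sampled at 24 h. TIMP-2 levels quantified by ELISA; bidirectional fitting against DMSO negative control as baseline.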

[12] = read-out: C-C motif chemokine 2 (Homo sapiens) (UniProt P13500); experiment: BSK_KF3CT_MCP1: BioMAP Diversity Plus: KF3CT Assay for Monocyte Chemoattractant Protein 1 (MCP1/CCL2) Biomarker Activity (AID 2283073); settings: primary human keratinocytes with fibroblasts; actives raise or lower the signal
How it was run: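 Keratinocytes and foreskin fibroblasts were co-cultured, dosed with chemical, and sampled 24 h later. MCP-1 was quantified by ELISA, and the endpoint was analyzed with bidirectional fitting using DMSO as negative control.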

[13] = read-out: Matrix Metallopeptidase 9 (MMP9), MMP9 (gene 4318); experiment: BSK_KF3CT_MMP9: BioMAP Diversity Plus: KF3CT Assay for Matrix Metallopeptidase 9 (MMP9) Biomarker Activity (AID 2283074); settings: primary human keratinocytes with fibroblasts; actives raise or lower the signal;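 on AC50: MMP9 protein level quantified by ELISA in the co-culture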
How it was run: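 Human keratinocyte and foreskin fibroblast co-culture exposed to chemicals for 24 h; MMP9 biomarker measured by ELISA, bidirectional fitting relative to DMSO; cytotoxicity tracked by SRB total protein staining in parallel cultures.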

[14] = read-out: urokinase plasminogen activator (uPA), PLAU (gene 5328); experiment: BSK_KF3CT_uPA: BioMAP Diversity Plus: KF3CT Assay for urokinase plasminogen activator (uPA) Biomarker Activity (AID 2283075); settings: primary human keratinocytes with fibroblasts; actives raise or lower the signal
How it was run: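 Primary human keratinocyte/foreskin fibroblast co-culture exposed to chemical; uPA measured by ELISA at 24 h. Bidirectional fit versus DMSO, with parallel SRB total-protein staining for cytotoxicity.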

CD40, CD40 (gene 958) = experiment: BSK_LPS_CD40: BioMAP Diversity Plus: LPS Assay for CD40 Biomarker Activity (AID 2283076); settings: primary human HUVEC with PBMC; actives raise or lower the signal
How it was run: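 CD40 signal, measured by ELISA, is fitted in both directions relative to DMSO vehicle. The system is an LPS-driven human vascular primary co-culture of endothelial cells and PBMC, sampled 24 h after compound addition.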

[15] = read-out: Interleukin-8 (IL8), CXCL8 (gene 3576); experiment: BSK_LPS_IL8: BioMAP Diversity Plus: LPS Assay for Interleukin-8 (IL8) Biomarker Activity (AID 2283078); settings: primary human HUVEC with PBMC; actives raise or lower the signal
How it was run: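 Endothelial cells and PBMC from human donors are co-cultured, treated with chemicals and LPS, then assayed for IL-8 by ELISA after 24 h. Parallel SRB staining (0.1% SRB after 10% TCA fixation, 560 nm) flags cytotoxicity.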

[16] = BSK_LPS_SRB: Viability Assessment in the BioMAP Diversity Plus: LPS Assay (AID 2283079); settings: primary human HUVEC with PBMC;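 further: total protein by sulforhodamine B absorbance as a cytotoxicity measure; measured one day after compound addition; fitted in both directions against DMSO so loss or gain of signal counts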
How it was run: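 Overt cytotoxicity was gauged by sulforhodamine B total-protein staining in a primary human vascular endothelial and mononuclear cell co-culture 24 h post-dosing. Activity was fitted in both directions relative to DMSO.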

[17] = read-out: Transforming growth factor beta 1 (TGFb1), TGFB1 (gene 7040); experiment: BSK_KF3CT_TGFb1: BioMAP Diversity Plus: KF3CT Assay for Transforming growth factor beta 1 (TGFb1) Biomarker Activity (AID 2283072); settings: primary human keratinocytes with fibroblasts; actives raise or lower the signal
How it was run: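 Human keratinocyte plus foreskin fibroblast primary co-culture, dosed with chemical for 24 h. TGF-b1 quantified by ELISA. Activity fitted bidirectionally against DMSO negative control as baseline.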

[18] = read-out: Interferon-gamma inducible Protein 10 (IP10), CXCL10 (gene 3627); experiment: BSK_KF3CT_IP10: BioMAP Diversity Plus: KF3CT Assay for Interferon-gamma inducible Protein 10 (IP10) Biomarker Activity (AID 2283068); settings: primary human keratinocytes with fibroblasts; actives raise or lower the signal
How it was run: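 KF3CT co-culture (keratinocytes + foreskin fibroblasts), 24 h compound, IP-10 by ELISA; bidirectional fit vs DMSO baseline.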

[19] = read-out: E-selectin (Homo sapiens) (UniProt P16581); experiment: BSK_LPS_Eselectin: BioMAP Diversity Plus: LPS Assay for Eselectin Biomarker Activity (AID 2283077); settings: primary human HUVEC with PBMC; actives raise or lower the signal
How it was run: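 Signal of E-selectin, detected by ELISA, served as the endpoint; cells were umbilical vein endothelium with PBMC, read 24 h after treatment. DMSO defined baseline, and both increases and decreases were fitted.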

Measured: AC50

E-selectin (Homo sapiens), sequence (P16581 whole entry, looked up): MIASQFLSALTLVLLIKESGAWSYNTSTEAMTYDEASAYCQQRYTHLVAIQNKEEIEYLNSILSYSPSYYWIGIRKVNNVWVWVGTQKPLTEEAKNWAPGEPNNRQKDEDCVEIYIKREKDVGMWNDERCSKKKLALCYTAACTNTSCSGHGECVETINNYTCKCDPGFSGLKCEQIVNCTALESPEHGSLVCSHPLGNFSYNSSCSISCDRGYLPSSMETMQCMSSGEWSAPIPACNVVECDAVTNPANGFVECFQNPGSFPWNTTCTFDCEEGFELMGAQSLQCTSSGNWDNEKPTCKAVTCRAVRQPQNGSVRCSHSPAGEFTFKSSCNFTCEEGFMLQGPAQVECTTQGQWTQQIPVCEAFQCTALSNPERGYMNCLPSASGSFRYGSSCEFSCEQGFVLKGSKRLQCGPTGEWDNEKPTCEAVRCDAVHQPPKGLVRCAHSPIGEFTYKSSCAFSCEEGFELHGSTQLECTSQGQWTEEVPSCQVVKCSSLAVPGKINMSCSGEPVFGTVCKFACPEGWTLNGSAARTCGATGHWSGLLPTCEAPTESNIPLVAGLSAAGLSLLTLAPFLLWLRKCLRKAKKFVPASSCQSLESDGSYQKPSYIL

O=C(O)C=CC(F)(C(F)(F)F)C(F)(F)F
not listed: [17] | [18] | [19]
inactive: all other assays above

[N-]=[N+]=[N-]
not listed: [18] | [19]
inactive: all other assays above

ClC1=C(Cl)C2(Cl)C3C(Cl)C(Cl)CC3C1(Cl)C2(Cl)Cl (configuration not stated)
inactive: [12]
active: [1] 5.82 µM | [2] 7.71 µM | [3] 8.69 µM | [4] 9.26 µM | [5] 10.1 µM | [6] 5.47 µM | [7] 10.3 µM | [8] 31.9 µM | [9] 28.2 µM | [10] 20 µM | [11] 26.8 µM | [17] 20 µM | [13] 13.3 µM | [14] 27.9 µM | CD40, CD40 (gene 958) 14.9 µM | [15] 34 µM | [16] 29.9 µM

CCCN(CCC)c1c([N+](=O)[O-])cc(C(C)C)cc1[N+](=O)[O-]
active: [1] 6.75 µM | [2] 13.9 µM | [4] 9.44 µM | [6] 14.3 µM | [7] 20 µM | [13] 14.6 µM | CD40, CD40 (gene 958) 31 µM | [19] 30.8 µM | [15] 31.9 µM | [16] 31.2 µM
inactive: [3] | [8] | [18] | [9] | [10] | [11] | [17] | [12] | [14]

ClC(Cl)=C(c1ccc(Cl)cc1)c1ccccc1Cl
active: [1] 2.86 µM | [2] 3.51 µM | [3] 3.94 µM | [4] 4.45 µM | [5] 3.83 µM | [6] 2.68 µM | [7] 4.24 µM | [8] 5.72 µM | [9] 6.86 µM | [10] 7 µM | [11] 3.67 µM | [17] 5.46 µM | [12] 7.15 µM | [13] 4.38 µM | [14] 11.2 µM | CD40, CD40 (gene 958) 20 µM | [15] 20 µM | [16] 29.6 µM

CC(Cl)(Cl)C(=O)O
not listed: [11] | [18]
inactive: all other assays above

CCOP(=S)(OCC)SCSc1ccc(Cl)cc1
active: [1] 14.4 µM | [6] 3.97 µM | [10] 3.12 µM | [11] 0.533 µM | [17] 0.0592 µM | [13] 0.324 µM | [14] 0.0705 µM | CD40, CD40 (gene 958) 20 µM
not listed: [18]
inactive: all other assays above
